Test results published in PubChem BioAssay AID2783 (National Center for Advancing Translational Sciences (NCATS), 2010).
Results filed as inconclusive are left out. The source made the active and inactive calls. The call rests on the fitted dose curve; in most records, active means well fitted inhibition curve with a large enough effect in the polarisation, with a control signal flat (not every such curve was filed as active); inconclusive means small, poorly fitted or top-dose-only effect, or effect the other way, or a change in a side signal; inactive means no such curve, though single readings can be large or run the other way; the % refers to the polarisation.

target: Menin (Homo sapiens) (UniProt O00255); test: Confirmation of Inhibitors Targeting the Menin-MLL Interaction in MLL Related Leukemias: Competition With Fluorescein Labeled MLL-derived Peptide; details: Fluorescence polarization, fluorescein-MLL peptide displacement from menin; series mostly up to 100 µM
Sequence (O00255 whole entry, looked up): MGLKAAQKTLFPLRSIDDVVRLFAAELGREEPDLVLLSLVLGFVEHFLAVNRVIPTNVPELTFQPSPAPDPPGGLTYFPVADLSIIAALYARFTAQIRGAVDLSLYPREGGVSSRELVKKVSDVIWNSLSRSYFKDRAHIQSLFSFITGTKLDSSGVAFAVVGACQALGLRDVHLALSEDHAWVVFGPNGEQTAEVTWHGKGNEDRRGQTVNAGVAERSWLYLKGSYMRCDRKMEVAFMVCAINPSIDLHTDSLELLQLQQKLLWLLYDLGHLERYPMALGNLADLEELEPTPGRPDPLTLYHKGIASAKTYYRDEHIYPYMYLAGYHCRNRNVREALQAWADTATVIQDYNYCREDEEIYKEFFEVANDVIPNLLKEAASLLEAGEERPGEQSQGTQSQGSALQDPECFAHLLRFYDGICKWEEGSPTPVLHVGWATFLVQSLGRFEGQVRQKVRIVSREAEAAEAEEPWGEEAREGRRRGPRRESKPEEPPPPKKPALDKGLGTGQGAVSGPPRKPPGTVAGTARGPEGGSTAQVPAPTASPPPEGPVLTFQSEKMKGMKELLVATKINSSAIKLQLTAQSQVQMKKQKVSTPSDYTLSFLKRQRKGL

outcome, inactive:
COc1ccc(CN2CCN(C(C)C(=O)N(C)Cc3cccc(F)c3)CC2)cc1OC (configuration not stated)
O=C(c1cc2c(=O)n3ccccc3nc2s1)N1CCOCC1
Cc1nc2oc3c(NCC4CCCO4)ncnc3c2c2c1COC(C)(C)C2 (configuration not stated)
Cc1ccc(/C=C2\SC(=S)N(CC(=O)Nc3ncc(Cc4ccccc4Cl)s3)C2=O)cc1
CCOC(=O)c1sc(NC(=O)Nc2ccc(Cl)cc2)nc1C
C/C(=N\NC(=O)c1nnn(-c2nonc2N)c1C)c1ccc(-c2ccccc2)cc1
Cc1ccc(-c2cc(C(=O)Nc3cc(C)ccc3O)no2)cc1
Cc1cc(C)c2c(=O)cc(C(=O)NCc3ccccc3)oc2c1
Cc1c(CCOC(=O)CC23CC4CC(CC(C)(C4)C2)C3)sc[n+]1Cc1ccc([N+](=O)[O-])cc1
Cc1ccc(NC(=O)CN(C)C(=O)COc2cccc3cccnc23)cc1
CCN1CCN(CC(=O)Nc2ccc(C(C)=O)cc2)CC1
C[C@@H]1CN(C(=O)c2nc3ccc(Cl)cn3c2CNCC[C@@H]2C[C@@H]3C=C[C@H]2C3)C[C@H](C)O1
COc1cccc(-c2nn(-c3ccccc3)cc2/C=C\C(=O)c2cccs2)c1
Cc1cnc(NC(=O)C2C(=O)c3ccccc3S(=O)(=O)N2C)s1 (configuration not stated)
C=C(C)[C@@H]1CC=C(CN2CCN(Cc3ccccc3)CC2)CC1
CCCOc1ccc(C(=O)NNC(=S)NC(=O)c2cc(-c3ccc(Cl)cc3)nc3ccccc23)cc1
CCOc1ccc(C2Nc3ccc4ccccc4c3-c3c2c(=O)oc2ccccc32)cc1 (configuration not stated)
